From ChEMBL document CHEMBL4513216, “Probing the Open Global Health Chemical Diversity Library for Multistage-Active Starting Points for Next-Generation Antimalarials” (ACS Infect Dis, 2020)
In all, about 65,000 compounds went through this assay and about 2,100 (3.2%) showed an effect of 50% or more. The median lay at about -52%. The list comes from a sample in which strong results are over-represented; it also holds similar structures and randomly drawn compounds.

System: Plasmodium falciparum
Assay: Screen against P. falciparum Asexual Blood Stage (ABS), at 5uM
Type: functional, Dd2
Conditions: tested at 5 uM

**Q.** With CC(C)c1cc(NC(=O)c2ccncc2)[nH]n1 as the compound, how does the INHIBITION read?
**A.** Its INHIBITION is -134%.

**Q.** How did the INHIBITION turn out when c1cc(CNCC2OCCc3cn(CC4CC4)nc32)cs1 (stereo unspecified) was run?
**A.** Its INHIBITION is 47%.

**Q.** How did the INHIBITION turn out when Cc1ccc(N2CCCC(NCc3nc(C)c(C)o3)C2)nn1 (stereo unspecified) was run?
**A.** Its INHIBITION is -26.7%.

**Q.** CC1CCN(c2nc3c(cnn3-c3ccccc3)c(=O)[nH]2)CC1 was tested. Which INHIBITION did it give?
**A.** The INHIBITION was -6.59%.

**Q.** How did the INHIBITION turn out when Cc1cc(C)cc(CN2CCN(Cc3cc(C#N)n(C)c3)CC2=O)c1 was run?
**A.** Its INHIBITION is 18.4%.

**Q.** For CCn1c(=O)c2sccc2n(CC(=O)Nc2cccc(Cl)c2)c1=O, which INHIBITION is on record?
**A.** The INHIBITION was -40%.

**Q.** For Cc1ccc2cccc(S(=O)(=O)N(C)C3CCCN(C)C3)c2n1 (stereo unspecified), which INHIBITION is on record?
**A.** The INHIBITION was 33.8%.

**Q.** With CCCN1Cc2ccccc2NC(=O)C12CCNC2 (stereo unspecified) as the compound, how does the INHIBITION read?
**A.** The INHIBITION was -23.5%.

**Q.** With CCCn1cc(NC(=O)c2cccnc2O)ccc1=O as the compound, how does the INHIBITION read?
**A.** Its INHIBITION is -8.23%.

**Q.** CC(NCC(N)=O)c1c(F)cccc1Cl (stereo unspecified) was tested. Which INHIBITION did it give?
**A.** Its INHIBITION is -21.3%.

**Q.** Which INHIBITION does the source give for O=C1CC(c2ccncc2)c2c(sc3c2CCCC3)N1 (stereo unspecified) here?
**A.** The INHIBITION was 56.8%.

**Q.** Which INHIBITION does the source give for COc1ccc(CN2CCc3sccc3C2C)cc1CN1CCOCC1 (stereo unspecified) here?
**A.** The INHIBITION was 56.1%.

**Q.** For CCCN(C(=O)c1ccncc1)c1nc2c(s1)CCc1c-2cnn1C, which INHIBITION is on record?
**A.** The INHIBITION was 55.6%.

**Q.** For NC(=O)NC(=O)CCN1CCCC1c1cccc2c1OCCO2 (stereo unspecified), which INHIBITION is on record?
**A.** Its INHIBITION is 24.8%.

**Q.** For CCS(=O)(=O)N1CCC2(CC1)CN(c1ccsc1)C(=O)CO2, which INHIBITION is on record?
**A.** The INHIBITION was -0.697%.

**Q.** For N#Cc1cn(C2CC2)c(=O)n(CC(O)c2ccc(F)cc2)c1=O (stereo unspecified), which INHIBITION is on record?
**A.** Its INHIBITION is 44.7%.

**Q.** Which INHIBITION does the source give for Cc1ccc(NC2CCN(C(=O)c3ccc(Cl)o3)CC2)nn1 here?
**A.** The INHIBITION was -6.11%.

**Q.** CC(C)c1cc(C(=O)NCCc2nc(-c3ccncc3)n[nH]2)[nH]n1 was tested. Which INHIBITION did it give?
**A.** Its INHIBITION is 66.4%.

**Q.** Which INHIBITION does the source give for COc1ccc(C[C@@H]2CC[C@H](CN(C)C3CCN(C)CC3)O2)cc1 here?
**A.** Its INHIBITION is 50.9%.

**Q.** Which INHIBITION does the source give for Cc1cc2n(n1)CC(CNCc1ccc(-n3cccn3)nc1)CN2 (stereo unspecified) here?
**A.** Its INHIBITION is 15.1%.

**Q.** How did the INHIBITION turn out when COCCNc1ccc(CC2CCCNC2)cn1 (stereo unspecified) was run?
**A.** Its INHIBITION is -56.2%.

**Q.** Which INHIBITION does the source give for CC(NC(=O)NC1CCN(Cc2ccncc2)CC1)c1cccc(F)c1 (stereo unspecified) here?
**A.** Its INHIBITION is -98.2%.

**Q.** How did the INHIBITION turn out when CCOC1CCC2(CCN(C(=O)c3csnn3)CC2)c2ccccc21 (stereo unspecified) was run?
**A.** Its INHIBITION is -79.6%.

**Q.** With Cc1cc(CN2CCC3(CC2)CC(Nc2ncccn2)CO3)nn1C (stereo unspecified) as the compound, how does the INHIBITION read?
**A.** Its INHIBITION is -8.44%.

**Q.** COc1ccccc1N1CCC(CNCc2cccc(O)c2)C1 (stereo unspecified) was tested. Which INHIBITION did it give?
**A.** The INHIBITION was 56.8%.

**Q.** How did the INHIBITION turn out when Cc1ccc(C(=O)N2CCOC3(CCCC3)C2)c(=O)[nH]1 was run?
**A.** Its INHIBITION is -106%.

**Q.** How did the INHIBITION turn out when N#Cc1cccc(OCCN2CCCC2C(=O)NCC(F)(F)F)c1 (stereo unspecified) was run?
**A.** Its INHIBITION is 1.9%.

**Q.** CC(C)(C)CC(=O)NCCn1nc(C2CCNC2)c2cccnc21 (stereo unspecified) was tested. Which INHIBITION did it give?
**A.** The INHIBITION was -134%.

**Q.** With Cc1nn(C)c(Cl)c1CNCc1cccnc1N1CCOCC1 as the compound, how does the INHIBITION read?
**A.** The INHIBITION was -69.2%.

**Q.** N#Cc1ccc(NC2CCN(Cc3ccccn3)CC2)c(F)c1 was tested. Which INHIBITION did it give?
**A.** The INHIBITION was -118%.

**Q.** For CCC(CN1CCCC1)n1cncc1-c1cnn(Cc2ccccc2)c1 (stereo unspecified), which INHIBITION is on record?
**A.** The INHIBITION was 44.8%.

**Q.** With COCCCNC(=O)CN1CCOC(c2ccccc2)C1 (stereo unspecified) as the compound, how does the INHIBITION read?
**A.** The INHIBITION was -41.4%.

**Q.** How did the INHIBITION turn out when COc1ccc(CNC2CCN(c3ccccc3)C2)c(OC)c1OC (stereo unspecified) was run?
**A.** The INHIBITION was 55.2%.

**Q.** With Cc1n[nH]cc1CNCC1(c2ccccc2Cl)CCOCC1 as the compound, how does the INHIBITION read?
**A.** The INHIBITION was 57.1%.

**Q.** Which INHIBITION does the source give for Cc1c(NC(=O)c2ncn[nH]2)cccc1C(=O)NC(C)(C)C here?
**A.** Its INHIBITION is -21%.

**Q.** CN(C)c1ccc(-c2cc(C(=O)O)cc(S(=O)(=O)NC3CC3)c2)cc1 was tested. Which INHIBITION did it give?
**A.** Its INHIBITION is 57.2%.

**Q.** With CCOc1ccc(C(=O)CCC(=O)N(C)Cc2nc(C)c[nH]2)cc1C as the compound, how does the INHIBITION read?
**A.** The INHIBITION was -27.6%.

**Q.** For Cc1nc(C)n(CC2CCCN2CC(=O)Nc2ccncc2)n1 (stereo unspecified), which INHIBITION is on record?
**A.** Its INHIBITION is -153%.

**Q.** Which INHIBITION does the source give for Cc1cc(N2CCN(C(=O)c3cc(Cl)c[nH]3)CC2)nc(C(C)C)n1 here?
**A.** Its INHIBITION is 13%.

**Q.** For N#Cc1ccc(C(=O)N2CCC(c3ncc[nH]3)CC2)cn1, which INHIBITION is on record?
**A.** Its INHIBITION is -111%.

**Q.** For Cc1ccnc(N2CCC(OCCN3CCCCC3)C2)n1 (stereo unspecified), which INHIBITION is on record?
**A.** The INHIBITION was -83.8%.

**Q.** How did the INHIBITION turn out when O=C1CO[C@@H]2CN(S(=O)(=O)c3ccc(F)cc3)C[C@H]2N1 was run?
**A.** Its INHIBITION is -28.2%.

**Q.** How did the INHIBITION turn out when Clc1cccc(C(CNc2ncccn2)N2CCOCC2)c1 (stereo unspecified) was run?
**A.** The INHIBITION was -57%.

**Q.** CN1CCOCC2(CCCN(C(=O)c3ccc(-n4cccc4)cc3)C2)C1 (stereo unspecified) was tested. Which INHIBITION did it give?
**A.** Its INHIBITION is 28.9%.

**Q.** Which INHIBITION does the source give for CC(C)CNC(=O)[C@H]1C[C@H]2CN(C(=O)Nc3ccc(F)cc3)C[C@@H]1O2 here?
**A.** Its INHIBITION is -5.8%.

**Q.** With Cc1nc2c(c(NCC(O)C(F)(F)F)n1)CCNCC2 (stereo unspecified) as the compound, how does the INHIBITION read?
**A.** Its INHIBITION is -121%.

**Q.** For CC(C)c1ncc(Cl)c(C(=O)N2CCN(C3CCCC3)CC2)n1, which INHIBITION is on record?
**A.** The INHIBITION was -16.7%.

**Q.** With Cc1ccc2c(c1)C(NC1CCN(C)CC1)CCCO2 (stereo unspecified) as the compound, how does the INHIBITION read?
**A.** Its INHIBITION is 66.8%.

**Q.** Which INHIBITION does the source give for CN1C(Cn2cccn2)C[C@@H]2CN(C(=O)c3cccc(C#N)c3)CC[C@@H]21 (stereo partly specified) here?
**A.** Its INHIBITION is -95.8%.

**Q.** With CN(C)Cc1cc(C2CCCN(S(=O)(=O)c3cccc(Cl)c3)C2)nn1C (stereo unspecified) as the compound, how does the INHIBITION read?
**A.** Its INHIBITION is 56.5%.

**Q.** With CCCOc1c(Cl)cc(C(=O)N2CCOC23CCN(C)CC3)cc1Cl as the compound, how does the INHIBITION read?
**A.** Its INHIBITION is -5.1%.

**Q.** Cc1nc(CN2CCCC(N(C)Cc3nccn3C)C2)no1 (stereo unspecified) was tested. Which INHIBITION did it give?
**A.** The INHIBITION was -29.4%.

**Q.** How did the INHIBITION turn out when Fc1cccc(N2CCCC3(CN(Cc4cccnc4)CCO3)C2)c1 (stereo unspecified) was run?
**A.** Its INHIBITION is 66%.

**Q.** For OC(CNc1ncnc2c1CCNCC2)C(F)(F)F (stereo unspecified), which INHIBITION is on record?
**A.** Its INHIBITION is -178%.

**Q.** Cc1cc(O)c(OCC(=O)Nc2nc3c(s2)CCCCC3)cn1 was tested. Which INHIBITION did it give?
**A.** Its INHIBITION is -94.4%.

**Q.** For Cc1nnc(N2CC[C@H]3C[C@H](C(=O)N4CCOCC4)O[C@H]3C2)s1, which INHIBITION is on record?
**A.** Its INHIBITION is -42.1%.

**Q.** With CN(CCc1ccccc1)C1CCCN(Cc2nccn2C)C1 (stereo unspecified) as the compound, how does the INHIBITION read?
**A.** Its INHIBITION is 22.1%.

**Q.** CC1(C)CN=C(N2CCN(CCCN3CCOCC3)CC2)S1 was tested. Which INHIBITION did it give?
**A.** Its INHIBITION is -67.2%.

**Q.** For CCC(N)C(=O)N1CCC(OCc2ccc(Cl)c(Cl)c2)CC1 (stereo unspecified), which INHIBITION is on record?
**A.** The INHIBITION was 65.5%.

**Q.** For Cc1cccc2nc(CNCc3cccc4c3OCCCO4)cn12, which INHIBITION is on record?
**A.** Its INHIBITION is 47.8%.

**Q.** How did the INHIBITION turn out when O=C1CCC2(CCN(c3cccc(C(F)(F)F)n3)CC2)CN1CCO was run?
**A.** Its INHIBITION is -33.7%.
